This assay is described as follows: viability loss of caspase-8 NB7 cells with TRAIL – with/without TRAIL, luminescence panel, confirmation (AID 651596). Conditions: NB7 neuroblastoma + caspase-8, without TRAIL, NB7 Caspase-8, without TRAIL, mean of runs, at 10 µM.
For `CN(C)S(=O)(=O)c1ccc(C(=O)Nc2nnc(SCC(=O)N3CCOCC3)s2)cc1`, the activity amounted to 66%.

With `CCOc1ccc(-c2nc(-c3cccnc3)no2)cc1`, the activity is 51.5%. For the compound `Cc1ccc(C(=O)Nc2ccc3c(c2)CCC3)cc1`, the activity stood at 76.2%.

For the compound `Cc1ccccc1NC(=O)Cc1nc(COC(=O)c2ccc(S(C)(=O)=O)c([N+](=O)[O-])c2)cs1`, the activity was determined as 93.9%.

Take `Cc1cc(N/N=C\c2ccccc2)nc(-c2ccccc2O)n1`: the activity came out at 24.4%. With `CCC(=O)Nc1cc2nn(-c3ccccc3)nc2cc1Cl` the figure was 65.9%; with `Cc1ccc2nc(-c3ccc(NC(=O)COC(=O)c4ccc([N+](=O)[O-])o4)cc3)sc2c1`, 69.9%. With `CCCOc1ccc(-c2cn3ccccc3n2)cc1[N+](=O)[O-]` the figure was 52.1%. For `CC(=O)CSc1nc2cc3c(cc2cc1C#N)OCCO3`, the activity was found to be 35.5%.

Turning to `CC1(C)Cc2c(sc(NC(=O)COc3cccc4ccccc34)c2C#N)C(C)(C)N1`, the activity is 94.1%. Next, `CCC(C)c1ccc(-c2cc(C(=O)OCC(=O)Nc3cc(C)on3)c3ccccc3n2)cc1` (stereo not given): 85.7%; `Cc1nnc(NC(=O)c2nc(S(=O)(=O)Cc3ccccc3)ncc2Cl)s1`: 84.9%. Take `O=c1[nH]c(/C(=N\O)c2ccccc2)no1`: the activity came out at 89.6%. With `N#Cc1ccccc1NC(=O)COC(=O)/C=C/c1cn(-c2ccccc2)nc1-c1ccc(Cl)cc1` the figure was 80.4%; with `COc1ccc(/C=C/C(=O)c2ccc([N+](=O)[O-])o2)cc1`, 80.8%. With `COc1cc2sc3ccc(C#CC4(O)CCCCC4)cc3c(=O)c2cc1OC` the figure was 71.4%; with `CCc1ccc2nc(N(CCCN(C)C)C(=O)c3ccc(S(=O)(=O)N4CCc5ccccc5C4)cc3)sc2c1`, 64%; with `C/C(=N\NC(=O)c1ccccc1O)c1cccs1`, 58.9%. Turning to `CCC(COC)Oc1cc(NCc2ccccc2)c2ncn(C(C)C)c2c1` (stereo not given), the activity is -13.1%. With `CCOc1ccc(N=Cc2c(C)[nH]n(-c3nc4ccccc4[nH]3)c2=O)cc1`, the activity was found to be 86.2%. Next, `O=C(Nc1cccc(O)c1)c1cc(-c2ccccc2Cl)on1`: 78%. Next, `CSc1nc2ccc(NC(=O)c3ccccn3)cc2s1`: 80%; `Cc1ccnc(NC(=O)c2sc3ccccc3c2Cl)c1`: 90.8%.

Consider `c1csc(-c2nnc(-c3ccc(N4CCOCC4)cc3)o2)c1`, for which the activity was 54.2%.

For `CCOC(=O)c1sc2nc(-c3ccccc3)ccc2c1N`, the activity amounted to 66.1%. Consider `O=C(Nc1ccc(NC(=O)C2CC2)cc1)c1ccco1`, for which the activity was 39.1%.

Regarding `CCCCN(CC)CCCNC(=O)C1c2ccccc2C(=O)N(C)C1c1cn(C)c2ccccc12` (stereo not given), the activity was 69.7%.

Take `Cc1cc(C(=O)Cn2nnc3ccccc3c2=O)c(C)n1Cc1cccs1`: the activity was determined as 58.3%. In the case of `CC(C)N(CC(=O)Nc1ccc(Cl)cc1C(F)(F)F)C(=O)CCl`, the activity was 96.2%. Next, `CCOc1ccc(OCC(=O)Nc2cccc(S(=O)(=O)NC3=NCCC3)c2)cc1`: 64.6%; `O=C(c1cc(-c2ccc(Cl)cc2Cl)on1)N1CCOCC1`: 60.3%; `CCCCCCCN(C(=O)CCl)c1ccccc1C`: 98.1%. On to `O=C(Nc1ccc2c(c1)nc1n2CCSC1)c1ccco1`, for which the activity is 75.2%.

For the compound `c1c2c(cc3sc(N4CCCCC4)nc13)OCO2`, the activity worked out at 44.2%. Next, `NC(=O)c1ccsc1NC(=O)c1ccc2c(c1)CCCC2`: 86.7%; `Cc1occc1C(=O)O/N=C(\N)c1ccc(Cl)cc1`: 84.7%. On to `Cc1cccc(/C(N)=N/OC(=O)c2cccc3ccccc23)c1`, for which the activity was 71%.

`Cc1cc(C)c(C#N)c(SCc2nc3ccccc3c(=O)[nH]2)n1`: the activity is 82.5%.

With `O=C(Nc1ccc(-c2cn3ccccc3n2)cc1)c1cccs1`, the activity is 66.1%. Consider `COc1ccc(C(=O)Nc2nc3ccccc3[nH]2)cc1`, for which the activity came out at 95.1%.

The values above are taken from PubChem BioAssay.
